Consider 14 molecules from PubChem BioAssay (NCI).

Some test systems named below: T-47D breast; BT-549 breast; MDA-MB-435 melanoma; SW-620 colon; MCF7 breast; HCT-116 colon; HCC-2998 colon; KM12 colon.
Holding throughout (test): NCI-60 one-dose screen, 48 h (100 = growth as untreated, 0 = no growth, -100 = all killed)
Conditions in all cases: 10 µM unless noted

Structures are written as SMILES. Compounds without any hit were thinned out: in the full panel of roughly 83,000, 20% have a hit.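 In brief: 96-well plates, 48 h treatment, single concentration, percent growth endpoint.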 Values without a mark were called inactive. The source made the active and inactive calls. Rule for the calls: active = growth percent below 10; inactive = the rest.

In the case of `CCC(=O)OC1=CN2C(=NC(c3ccc(N)cc3)=CC2c2cc(OC)c(OC)c(OC)c2)S1` (configuration not stated), the growth in the assay with T-47D breast was 58.2%; with BT-549 breast, 26.8%; in the assay on MDA-MB-435 melanoma, 23.1%; in the assay on SW-620 colon, 28.3%; in the assay with MCF7 breast, 16.7%; in the assay on HCT-116 colon it was 17.9%. In addition, the growth is 89% with HCC-2998 colon and 47.4% in the assay with KM12 colon.
Turning to `Nc1cccc(Cl)c1N`, the growth with T-47D breast was 54.6%; in the assay with BT-549 breast, 97.6%; in the assay on MDA-MB-435 melanoma it was 106%; in the assay on SW-620 colon it was 101%; with MCF7 breast, 39.6%; with HCT-116 colon, 100%. In addition, the growth is 84.2% in the assay on HCC-2998 colon and 99.5% in the assay with KM12 colon.
In the case of `CCN(CC)CCOc1ccc(/C(=C(/C)c2ccccc2)c2ccc(OC(C)=O)cc2)cc1`, the growth was 60.2% in the assay with T-47D breast; 69.1% in the assay on BT-549 breast; 94.8% in the assay on MDA-MB-435 melanoma; 95.5% in the assay with SW-620 colon; 41.7% with MCF7 breast; 79% with HCT-116 colon. The growth was 103% in the assay with HCC-2998 colon and 102% in the assay on KM12 colon.
On to `CC(C)(C)OC(=O)NC(CSCc1ccccc1)C(=O)ON1C(=O)CCC1=O` (configuration not stated), for which the growth in the assay on T-47D breast is 93.9%; in the assay with BT-549 breast it was 117%; in the assay on MDA-MB-435 melanoma, 109%; in the assay on SW-620 colon, 105%; in the assay on MCF7 breast it was 98.4%; in the assay with HCT-116 colon, 92.5%. In addition, the values for the growth in the assay with HCC-2998 colon and with KM12 colon were 101% and 109%, respectively.
With `CCOC(=O)c1c(NS(=O)(=O)c2ccc(C)cc2)sc2c1CCC1(C2)OCCO1`, the growth is 81.3% with T-47D breast; 93.8% in the assay with BT-549 breast; 101% in the assay on MDA-MB-435 melanoma; 90.7% with SW-620 colon; 93.2% with MCF7 breast; 95.9% in the assay on HCT-116 colon. The values for the growth with HCC-2998 colon and with KM12 colon were 92% and 88.8%, respectively.
As for `CC1=C(C#N)C(=O)NC(C)C1` (configuration not stated), the growth with T-47D breast is 91.4%; in the assay on BT-549 breast it was 101%; with MDA-MB-435 melanoma, 107%; in the assay on SW-620 colon it was 106%; in the assay with MCF7 breast, 101%; in the assay with HCT-116 colon, 110%. Besides, the figures for the growth with HCC-2998 colon and with KM12 colon were 79.8% and 107%, respectively.
With `COc1ccc(-n2c(-c3ccccc3)c(-c3ccccc3)c3c(SCC(=O)N/N=C/c4ccc(Cl)cc4)ncnc32)cc1`, the growth was 79.9% with T-47D breast; 85.2% in the assay with BT-549 breast; 98.6% in the assay on MDA-MB-435 melanoma; 99% in the assay with SW-620 colon; 85% with MCF7 breast; 87.8% in the assay on HCT-116 colon. Moreover, the growth in the assay on HCC-2998 colon is 93.2%; in the assay on KM12 colon, 89.1%.
For `COc1cc(-c2nc(N=Nc3c(O)[nH]c4ccc(Br)cc34)[nH]c(=O)c2C#N)cc(OC)c1OC`, the growth in the assay with T-47D breast was 90.6%; in the assay with BT-549 breast, 105%; in the assay on MDA-MB-435 melanoma, 102%; in the assay on SW-620 colon, 93.4%; in the assay on MCF7 breast it was 99.7%; in the assay on HCT-116 colon it was 99.2%. Also, the growth in the assay with HCC-2998 colon is 117%; in the assay with KM12 colon, 100%.
With `COc1cc(NC(N)=NCCC(C)(C)c2ccc(C(F)(F)F)cc2)ncc1C#N`, the growth in the assay on T-47D breast is -2.85% (active); in the assay with BT-549 breast, 53.9%; in the assay with MDA-MB-435 melanoma it was 17%; with SW-620 colon, -0.0248% (active); in the assay with MCF7 breast, -31.3% (active); in the assay on HCT-116 colon, -75.7% (active). In addition, the values for the growth in the assay with HCC-2998 colon and in the assay with KM12 colon were -77.8% (active) and 15.4%, respectively.
Turning to `COc1cc(/C=N\NC(=O)CN2CCN(c3cc4c(cc3F)c(=O)c(C(=O)N/N=C/c3cc(OC)c(OC)c(OC)c3)cn4C3CC3)CC2)cc(OC)c1OC`, the growth is -12.3% (active) in the assay on T-47D breast; -17.7% (active) in the assay on BT-549 breast; -45.1% (active) in the assay on MDA-MB-435 melanoma; 6.11% (active) with SW-620 colon; 7.55% (active) in the assay with MCF7 breast; -32.5% (active) with HCT-116 colon. Moreover, the growth in the assay with HCC-2998 colon is -95.2% (active); with KM12 colon, -61.7% (active).
With `Fc1ccc(-c2nc(-c3nc4ncccc4[nH]3)cc3c2[nH]c2ccccc23)cc1F`, the growth is 51.7% in the assay on T-47D breast; 84% with BT-549 breast; 66.1% in the assay with MDA-MB-435 melanoma; 102% in the assay on SW-620 colon; 38.7% in the assay on MCF7 breast; 30.3% in the assay on HCT-116 colon. Besides, the growth in the assay with HCC-2998 colon is 100%; in the assay on KM12 colon, 71.9%.
With `COc1ccc(S(=O)(=O)NCCCNc2nccc(-c3c(-c4cccc([N+](=O)[O-])c4)nc4sccn34)n2)cc1`, the growth with T-47D breast was 3.31% (active); in the assay on BT-549 breast it was 36.5%; in the assay with MDA-MB-435 melanoma, 42.1%; in the assay on SW-620 colon it was 91.4%; with MCF7 breast, 34.5%; in the assay on HCT-116 colon it was 48.7%. The growth was 82.1% in the assay on HCC-2998 colon and 28.9% in the assay with KM12 colon.
Consider `COc1ccc2cc(-c3ccc(-c4ccc(C(=N)N)cc4)s3)ccc2c1`, for which the growth in the assay on T-47D breast is 91.2%; in the assay on BT-549 breast, 97.9%; in the assay on MDA-MB-435 melanoma, 108%; in the assay on SW-620 colon it was 84.6%; in the assay with MCF7 breast, 73.2%; in the assay with HCT-116 colon, 71.3%. Also, the growth with HCC-2998 colon was 101%; in the assay with KM12 colon, 66.4%.
Turning to `C=C1CCC2C3(C)COC(c4ccccc4)OC3CCC2(C)C1/C=C/C1=CCOC1=O` (configuration not stated), the growth in the assay on T-47D breast was 72.2%; in the assay with BT-549 breast, -18.3% (active); in the assay on MDA-MB-435 melanoma, 31.4%; with SW-620 colon, 25.6%; in the assay on MCF7 breast, 31.8%; in the assay with HCT-116 colon, 8% (active). The growth is 111% in the assay with HCC-2998 colon and 28.7% with KM12 colon.
